The structures appear in SMILES notation. The source made the active and inactive calls. Calls come from the whole dose curve; as a rule, active = well fitted inhibition curve with a large enough effect; inactive = no such curve, though single readings can be large or run the other way.

For this assay, the target named is 4'-phosphopantetheinyl transferase Sfp (Bacillus subtilis) (UniProt P39135). Nature of the assay: Inhibitos of Bacillus subtilis Sfp phosphopantetheinyl transferase (PPTase): Dry Powder Followup. To be noted: purified Sfp PPTase enzyme assay, dry powder retest; series mostly up to 114 µM. An excerpt: The covalent attachment of a phosphopantetheinyl (4'-PP) arm to a variety of synthases and other proteins is a key posttranslational protein modification. The 4'-PP is installed on the proteins post-translationally from coenzyme A (CoA) on a conserved serine residue by action of phosphopantetheinyl transferase (PPTase) enzymes. Phosphopantetheinylation is essential for synthase activity, and removal of the PPTase gene precludes natural product synthesis in microorganisms, or in the case of fatty acid biosynthesis, renders the organism unviable. PPTase enzymes belong to a distinct structural superfamily. Within bacteria, these enzymes are grouped into two classes based upon primary structure, the AcpS-Type and Sfp-Type PPTases.
4'-phosphopantetheinyl transferase Sfp (Bacillus subtilis), sequence (P39135 whole entry, looked up): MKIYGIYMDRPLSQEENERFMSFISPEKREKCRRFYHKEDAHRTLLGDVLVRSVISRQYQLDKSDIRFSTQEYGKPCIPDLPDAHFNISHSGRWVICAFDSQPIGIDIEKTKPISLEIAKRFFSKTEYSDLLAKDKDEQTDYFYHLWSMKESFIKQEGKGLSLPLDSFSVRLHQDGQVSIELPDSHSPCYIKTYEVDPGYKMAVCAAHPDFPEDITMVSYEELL
Sfp-type PPTases, corresponding to an activator of surfactin production in Bacillus subtilis, are responsible for modifying type I polyketide and nonribosomal peptide synthases of prokaryotes. Sfp-type PPTases are responsible for the activation of a variety of pathogen-associated virulence factors. […]
In search of small molecule Sfp-PPTase inhibitors, a fluorescence quenching assay was developed for detection of Bacillus subtilis Sfp-PPTase enzymatic activity in a miniaturized high-throughput format. […]
Inhibition of Sfp-PPTase was detected by recording the fluorescence intensity change over a 30-minute reaction period at a 525 nm excitation and 598 nm emission. […]
Three uL of reagents, consisting of buffer (in columns 3 and 4 as negative control) and Sfp-PPTase (in columns 1, 2, 5 - 48) were dispensed into 1,536-well Greiner black solid bottom plate. […] The plate was then centrifuged at 1000 rpm for 15 seconds, and the fluorescence intensity recorded on a ViewLux High-throughput CCD imager (Perkin-Elmer) using standard BODIPY optics (525 nm excitation and 598 nm emission). The plate was then incubated for 30 minutes, and a second read on the ViewLux was performed. The fluorescence intensity difference over the 30-minute period was used to calculate the respective reaction rate for each well.
Consider `Cn1c(SCC(=O)c2cc3ccccc3o2)nnc1-c1ccccc1`, for which the outcome was inactive. For the compound `O=c1[nH]c2ccccc2n2c(-c3ccccc3)nnc12`, the call was inactive. Then `Clc1ccccc1-c1nn2c(-c3ccncc3)nnc2s1`, with “inactive”.

(Values after PubChem BioAssay AID493214 (National Center for Advancing Translational Sciences (NCATS), 2011).)
